Laboratory results from ChEMBL document CHEMBL3988442, “University of Dundee, Small-Polar-MMV Screening Library” (2021).
For some assays here: Potency and affinity values are given separately.

Tests used:
Parameters in all cases: scale not given: direction of the effect not stated beside the values
[1] = molecular target: Protein translocase subunit SecA (Escherichia coli (strain K12)) (UniProt P10408); assay: Assay to Identify E. coli SecA ATPase Inhibitors; assay type: functional; details: 30 µM
[2] = molecular target: T1, Ubiquitin-activating enzyme e1, putative (Leishmania donovani (strain BPK282A1)) (UniProt E9BSI1); assay: Leishmania donovani Ubiquitin Activating Enzyme (LdE1); assay type: functional; details: 30 µM
T1 sequence (whole entry): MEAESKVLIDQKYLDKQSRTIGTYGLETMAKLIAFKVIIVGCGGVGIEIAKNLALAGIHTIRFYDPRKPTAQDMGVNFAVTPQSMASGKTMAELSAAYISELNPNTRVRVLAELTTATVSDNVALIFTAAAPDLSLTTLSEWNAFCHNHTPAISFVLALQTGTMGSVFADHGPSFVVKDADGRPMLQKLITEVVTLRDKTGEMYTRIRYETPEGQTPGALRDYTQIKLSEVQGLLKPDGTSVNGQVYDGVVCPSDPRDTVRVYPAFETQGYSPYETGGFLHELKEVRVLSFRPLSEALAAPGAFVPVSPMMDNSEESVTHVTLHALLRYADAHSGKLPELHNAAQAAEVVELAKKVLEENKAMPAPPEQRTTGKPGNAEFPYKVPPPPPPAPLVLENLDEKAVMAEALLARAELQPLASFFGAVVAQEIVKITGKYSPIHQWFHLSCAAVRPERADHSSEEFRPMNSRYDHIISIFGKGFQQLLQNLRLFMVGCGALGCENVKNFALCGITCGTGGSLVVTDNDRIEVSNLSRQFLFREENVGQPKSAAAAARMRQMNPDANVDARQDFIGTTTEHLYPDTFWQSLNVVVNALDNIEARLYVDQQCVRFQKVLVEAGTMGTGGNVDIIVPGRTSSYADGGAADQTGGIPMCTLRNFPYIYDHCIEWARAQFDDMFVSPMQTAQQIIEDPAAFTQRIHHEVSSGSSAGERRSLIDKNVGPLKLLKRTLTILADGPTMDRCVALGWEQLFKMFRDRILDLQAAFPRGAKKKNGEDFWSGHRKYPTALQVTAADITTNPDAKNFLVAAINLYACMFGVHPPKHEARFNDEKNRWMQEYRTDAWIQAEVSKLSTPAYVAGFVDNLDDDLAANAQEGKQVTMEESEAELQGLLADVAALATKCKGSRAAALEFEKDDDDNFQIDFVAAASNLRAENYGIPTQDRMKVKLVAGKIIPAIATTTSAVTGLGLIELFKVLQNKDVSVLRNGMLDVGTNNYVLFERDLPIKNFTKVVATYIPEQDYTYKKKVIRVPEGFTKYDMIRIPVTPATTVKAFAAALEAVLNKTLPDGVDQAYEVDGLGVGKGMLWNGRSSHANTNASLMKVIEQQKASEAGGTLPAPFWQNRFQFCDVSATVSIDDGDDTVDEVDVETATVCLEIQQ

[3] = molecular target: AMP-activated protein kinase, AMPK (Homo sapiens) (UniProt P54646+O43741+P54619+Q9UGJ0+Q9Y478+Q13131+Q9UGI9); assay: AMP-dependent Kinase enzyme assay. An in vitro enzyme assay that detects ADP turnover that is directly proportional to AMPK activity. This uses naive AMPK that is activated during the assay with MK-8722; assay type: functional; details: 30 µM
[4] = molecular target: Sialic acid-binding Ig-like lectin 9 (Homo sapiens) (UniProt Q9Y336); assay: Hs-Siglec9 ALPHAscreen SOP 20170721; details: 10 µM
Trypanosoma cruzi = assay: Trypanosoma cruzi phosphomannomutase and mannose-1-phosphate guanylyltransferase assay; assay type: functional; details: 10 µM
[5] = molecular target: T2, Arginase-2, mitochondrial (Homo sapiens) (UniProt P78540); assay: in vitro enzyme assay to detect the production of urea directly proportional to the activity of Arginase II; assay type: functional; details: 33.3 µM; note: in the data most compounds retested in dose-response had high values
T2 sequence (whole entry): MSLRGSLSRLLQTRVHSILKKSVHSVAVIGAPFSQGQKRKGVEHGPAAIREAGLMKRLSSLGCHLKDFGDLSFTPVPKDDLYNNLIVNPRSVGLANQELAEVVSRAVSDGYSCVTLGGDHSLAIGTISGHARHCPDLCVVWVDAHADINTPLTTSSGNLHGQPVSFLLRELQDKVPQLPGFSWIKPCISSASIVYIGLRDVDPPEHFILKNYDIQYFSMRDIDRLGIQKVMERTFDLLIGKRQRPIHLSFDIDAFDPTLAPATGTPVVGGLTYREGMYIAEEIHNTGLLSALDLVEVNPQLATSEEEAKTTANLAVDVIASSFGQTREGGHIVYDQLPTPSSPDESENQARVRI

[6] = molecular target: T3, Proteasome subunit beta (Trypanosoma cruzi) (UniProt O96673); assay: Trypanosoma cruzi proteasome chymotrypsin-like activity (TcProtChymo) assay.; note: in the data most compounds retested in dose-response had high values; assay type: functional; details: 9.37 µM
T3 sequence (whole entry): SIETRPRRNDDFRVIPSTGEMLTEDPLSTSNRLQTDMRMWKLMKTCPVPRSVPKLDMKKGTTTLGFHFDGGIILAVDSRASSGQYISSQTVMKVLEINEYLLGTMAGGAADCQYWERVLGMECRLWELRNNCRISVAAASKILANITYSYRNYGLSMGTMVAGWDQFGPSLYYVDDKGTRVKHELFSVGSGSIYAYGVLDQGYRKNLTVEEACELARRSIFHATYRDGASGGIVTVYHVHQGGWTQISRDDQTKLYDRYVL

Homo sapiens = organism: Homo sapiens; assay: To identify inhibition of the IFN signalling (Jak-Stat) pathway via expression of an eGFP reporter gene under the control of an IFN-stimulated response element (ISRE) containing MxA promoter.; assay type: functional; details: 30 µM
[7] = molecular target: T4, Tyrosyl-tRNA synthetase, putative (Trypanosoma cruzi (strain CL Brener)) (UniProt Q4DSP6); assay: Trypanosoma cruzi tyrosyl tRNA synthetase (TcYRS) _High Tyrosine SOP; assay type: functional; details: 30 µM; note: in the data most compounds retested in dose-response had high values
T4 sequence (whole entry): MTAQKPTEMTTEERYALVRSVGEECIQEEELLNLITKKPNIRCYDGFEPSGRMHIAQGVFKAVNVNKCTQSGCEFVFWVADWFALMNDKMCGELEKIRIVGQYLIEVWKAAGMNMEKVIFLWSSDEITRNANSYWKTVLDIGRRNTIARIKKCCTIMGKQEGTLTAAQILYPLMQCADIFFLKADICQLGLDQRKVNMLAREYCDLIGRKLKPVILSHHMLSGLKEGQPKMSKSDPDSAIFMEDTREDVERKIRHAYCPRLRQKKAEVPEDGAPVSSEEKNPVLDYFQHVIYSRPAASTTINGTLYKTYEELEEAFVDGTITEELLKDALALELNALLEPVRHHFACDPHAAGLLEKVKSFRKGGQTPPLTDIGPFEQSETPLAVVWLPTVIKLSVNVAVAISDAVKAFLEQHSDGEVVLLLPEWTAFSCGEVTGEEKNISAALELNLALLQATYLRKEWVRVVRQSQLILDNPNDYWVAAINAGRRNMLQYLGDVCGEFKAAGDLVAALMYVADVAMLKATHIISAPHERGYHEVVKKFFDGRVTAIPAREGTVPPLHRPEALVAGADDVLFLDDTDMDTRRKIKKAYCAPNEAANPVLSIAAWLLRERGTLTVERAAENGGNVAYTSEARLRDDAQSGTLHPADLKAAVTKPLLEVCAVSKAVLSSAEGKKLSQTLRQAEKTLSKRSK

[8] = molecular target: T4, Tyrosyl-tRNA synthetase, putative (Trypanosoma cruzi (strain CL Brener)); assay: Trypanosoma cruzi tyrosyl tRNA synthetase (TcYRS) SOP; assay type: functional; details: 30 µM
[9] = molecular target: Chromo domain-containing protein 1 (Saccharomyces cerevisiae (strain ATCC 204508 / S288c) (Baker's yeast)) (UniProt P32657); assay: ScCHD-1 Enzyme Inhibition Assay; assay type: functional; details: 30 µM; note: in the data most compounds retested in dose-response had high values
Sequence of Chromo domain-containing protein 1 (Saccharomyces cerevisiae (strain ATCC 204508 / S288c) (Baker's yeast)) (P32657 whole entry, the tested form may be a part): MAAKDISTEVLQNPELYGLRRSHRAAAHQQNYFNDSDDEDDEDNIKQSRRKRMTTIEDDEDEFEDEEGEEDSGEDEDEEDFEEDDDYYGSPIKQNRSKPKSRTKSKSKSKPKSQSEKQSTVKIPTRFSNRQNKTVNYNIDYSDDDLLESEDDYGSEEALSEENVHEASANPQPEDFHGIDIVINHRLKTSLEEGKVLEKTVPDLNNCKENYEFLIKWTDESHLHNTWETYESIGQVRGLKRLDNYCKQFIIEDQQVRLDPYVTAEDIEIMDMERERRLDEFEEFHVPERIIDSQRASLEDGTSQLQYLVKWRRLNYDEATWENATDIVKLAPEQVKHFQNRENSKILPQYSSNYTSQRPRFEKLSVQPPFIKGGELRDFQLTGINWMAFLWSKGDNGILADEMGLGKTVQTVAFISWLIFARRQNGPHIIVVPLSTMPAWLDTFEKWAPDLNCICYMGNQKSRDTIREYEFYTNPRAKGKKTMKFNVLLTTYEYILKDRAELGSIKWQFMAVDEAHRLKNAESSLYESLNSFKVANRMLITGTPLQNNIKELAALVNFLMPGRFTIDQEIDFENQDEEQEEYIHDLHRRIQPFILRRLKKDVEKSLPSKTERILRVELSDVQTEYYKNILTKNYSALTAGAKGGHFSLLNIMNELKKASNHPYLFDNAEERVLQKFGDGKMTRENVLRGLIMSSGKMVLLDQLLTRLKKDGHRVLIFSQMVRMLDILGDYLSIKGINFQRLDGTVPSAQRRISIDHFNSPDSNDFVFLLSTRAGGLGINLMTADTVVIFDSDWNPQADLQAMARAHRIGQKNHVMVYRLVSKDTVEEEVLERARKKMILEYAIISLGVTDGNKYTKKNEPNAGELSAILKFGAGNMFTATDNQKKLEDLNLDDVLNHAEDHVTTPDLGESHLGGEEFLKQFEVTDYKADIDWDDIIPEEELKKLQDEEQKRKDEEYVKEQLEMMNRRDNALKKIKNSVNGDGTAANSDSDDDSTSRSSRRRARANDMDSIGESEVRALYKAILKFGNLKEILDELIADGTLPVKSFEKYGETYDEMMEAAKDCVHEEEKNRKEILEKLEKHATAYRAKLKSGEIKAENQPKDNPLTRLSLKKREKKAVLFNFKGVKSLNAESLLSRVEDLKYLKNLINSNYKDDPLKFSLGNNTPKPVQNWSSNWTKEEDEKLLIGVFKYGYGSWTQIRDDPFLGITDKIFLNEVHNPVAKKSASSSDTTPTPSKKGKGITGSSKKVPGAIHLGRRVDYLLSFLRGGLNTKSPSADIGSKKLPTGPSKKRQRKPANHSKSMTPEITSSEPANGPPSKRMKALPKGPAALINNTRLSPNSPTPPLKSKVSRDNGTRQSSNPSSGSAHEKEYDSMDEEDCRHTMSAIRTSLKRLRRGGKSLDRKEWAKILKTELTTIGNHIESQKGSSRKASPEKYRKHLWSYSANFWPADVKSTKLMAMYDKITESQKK

Sequence of Protein translocase subunit SecA (Escherichia coli (strain K12)) (P10408 whole entry): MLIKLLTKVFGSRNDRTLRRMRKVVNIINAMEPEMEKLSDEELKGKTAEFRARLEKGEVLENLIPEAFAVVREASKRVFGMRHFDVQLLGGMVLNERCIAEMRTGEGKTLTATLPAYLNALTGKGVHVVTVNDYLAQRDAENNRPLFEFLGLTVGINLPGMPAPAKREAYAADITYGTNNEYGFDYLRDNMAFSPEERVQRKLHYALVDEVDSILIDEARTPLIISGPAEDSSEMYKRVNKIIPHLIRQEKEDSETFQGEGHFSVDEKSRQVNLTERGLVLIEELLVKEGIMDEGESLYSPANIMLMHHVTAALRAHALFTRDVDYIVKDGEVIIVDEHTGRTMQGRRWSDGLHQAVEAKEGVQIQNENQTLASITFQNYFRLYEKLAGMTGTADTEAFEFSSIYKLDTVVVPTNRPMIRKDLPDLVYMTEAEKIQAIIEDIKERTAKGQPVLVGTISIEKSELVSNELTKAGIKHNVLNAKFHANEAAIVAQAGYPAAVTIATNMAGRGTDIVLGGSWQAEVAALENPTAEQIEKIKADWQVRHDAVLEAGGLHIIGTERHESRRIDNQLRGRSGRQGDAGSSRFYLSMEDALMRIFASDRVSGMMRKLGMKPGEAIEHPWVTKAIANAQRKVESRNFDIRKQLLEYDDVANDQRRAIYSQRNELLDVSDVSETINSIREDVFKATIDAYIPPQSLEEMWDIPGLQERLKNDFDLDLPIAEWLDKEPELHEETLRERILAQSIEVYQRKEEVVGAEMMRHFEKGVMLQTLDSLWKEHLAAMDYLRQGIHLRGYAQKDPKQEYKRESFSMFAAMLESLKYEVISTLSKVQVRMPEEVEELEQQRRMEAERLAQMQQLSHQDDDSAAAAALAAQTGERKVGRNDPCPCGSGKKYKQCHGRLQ
Sequence of Sialic acid-binding Ig-like lectin 9 (Homo sapiens) (Q9Y336 whole entry): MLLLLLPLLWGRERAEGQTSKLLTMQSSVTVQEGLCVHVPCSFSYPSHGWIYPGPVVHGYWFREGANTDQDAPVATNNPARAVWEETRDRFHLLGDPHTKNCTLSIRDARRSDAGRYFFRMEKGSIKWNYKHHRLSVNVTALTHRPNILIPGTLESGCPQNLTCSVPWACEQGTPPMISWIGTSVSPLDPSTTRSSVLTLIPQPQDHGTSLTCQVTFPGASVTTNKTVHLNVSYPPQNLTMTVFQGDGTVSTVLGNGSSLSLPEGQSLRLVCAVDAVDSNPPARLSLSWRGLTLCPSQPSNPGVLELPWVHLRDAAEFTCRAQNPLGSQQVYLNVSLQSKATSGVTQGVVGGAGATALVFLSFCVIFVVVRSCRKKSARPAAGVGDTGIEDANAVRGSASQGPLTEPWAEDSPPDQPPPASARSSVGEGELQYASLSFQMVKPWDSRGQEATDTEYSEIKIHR

| SMILES | Percent Effect [1] [%] | Percent Effect [2] [%] | Percent Effect [3] [%] | Percent Effect [4] [%] | Percent Effect (Trypanosoma cruzi) [%] | Percent Effect [5] [%] | Percent Effect [6] [%] | Percent Effect (Homo sapiens) [%] | Percent Effect [7] [%] | Percent Effect [8] [%] | Percent Effect [9] [%] |
| --- | --- | --- | --- | --- | --- | --- | --- | --- | --- | --- | --- |
| Cc1nn(C)c(N(C)C)c1CNCc1cccc(CN(C)C(C)C)c1 | -3.75 | 13.5 | -10.9 | 25.4 | 3.03 | 10.7 | 9.87 | -7.67 | 5.38 | 21 | -8.38 |
| O=C(NC[C@]12COC[C@H]1CN(Cc1nccs1)C2)N1CCCC1 | -2.52 | 9.33 | 4.41 | 2.77 | -4.52 | -7.92 | 13.5 | -4.41 | 2.12 | 5.13 | -5.18 |
| CN1C(=O)C[C@@H]2[C@@H]1CCN2S(=O)(=O)Cc1ccccc1 | 2.57 | 2.74 | 4.04 | 13.8 | -0.595 | 2 | 2.83 | 1.27 | 3.12 | 3.7 | 6.94 |
| O=C1COC2(CCN(Cc3ccoc3)CC2)CN1c1ccsc1 | 0.00228 | 18.7 | 6.94 | -2.69 | -0.591 | 1.63 | 14.4 | -27.3 | 7.45 | 11.5 | -2.01 |
| CCNC(=O)N1CCC2(C1)c1ccccc1S(=O)(=O)N2CCC(C)C (configuration not stated) | -3.49 | 5.33 | 5.91 | -1.77 | 5.99 | -52.5 | 5.3 | -14.8 | 1.04 | 0 | -0.42 |
| CCCS(=O)(=O)c1ncc(CN2CCC(CO)CC2)n1CC1CCCO1 (configuration not stated) | 0.687 | -6.94 | -2.25 | -1.43 | -5.34 | 0.442 | 4.74 | -4.14 | 0 | -7.69 | 5.71 |
| CN(C)c1ccc(CNc2cncc(-n3cccn3)n2)cc1 | -3.75 | 5.2 | 0.00463 | 7.28 | 3.75 | -6.05 | 6.25 | 9.83 | 2.91 | 12.2 | 72 |
| Cc1cc(NC(=O)CN2CCn3c(nnc3C3CC3)C2)n(C)n1 | -3.7 | -5.26 | 11.5 | -1.43 | -4.7 | 0 | 4.84 | 21.3 | -0.49 | 0 | 3.45 |
| Cc1csc(N2CCN(C(=O)Cc3ccc(C)s3)CC2)n1 | -4.68 | 10.8 | -9.36 | 4.82 | -6.89 | -5.61 | 25.2 | 15.8 | 12.3 | 11.1 | 1.36 |
| Cc1nc(C(C)C)sc1C(=O)NS(=O)(=O)c1ccc(C#N)cc1 | -1.22 | 8.11 | -3.43 | 18.3 | 5.99 | 9.52 | 11.9 | -9.57 | 4.76 | 9.76 | -5.85 |
| CC(C)c1nc(C2CCCN(C(=O)CCn3ccnc3)C2)no1 (configuration not stated) | -0.0893 | 24.3 | -7.28 | -4.78 | 1.42 | -17.6 | 16.4 | 19.3 | 6.4 | 18.5 | -10.5 |
| O=S(=O)(c1ccccc1)N1CCC2(CCCN2CC2CCCC2)C1 (configuration not stated) | -2.93 | -21.6 | -3 | 2.91 | -0.489 | 4.78 | 13.3 | -13.9 | 6.49 | 5.13 | 11 |
| COc1ccccc1C(=O)NC(C)CC(=O)O (configuration not stated) | -6.61 | 11.4 | 1.36 | -1.14 | 1.74 | 1.07 | 2.92 | 12.6 | 5.21 | 15.2 | -12.9 |
| NC(=O)C1CCN(C(=O)NCc2ccccc2Cn2cncn2)CC1 | -3.59 | 5.41 | 4.01 | 0.839 | -3.86 | 0 | 10.2 | 1.83 | 2.65 | 7.32 | -1.94 |
| COCC(=O)N1Cc2cn(C)nc2C(COc2cccnc2)C1 (configuration not stated) | 1.2 | 15.6 | 0.672 | -9.95 | -0.493 | 7.1 | 10.4 | 35.1 | 1.06 | 6.41 | -9.03 |
| CCOCCC(=O)N1CCCN(Cc2csc(CC)n2)CC1 | -0.651 | 3.8 | 1.45 | 3.57 | -1.74 | 2.37 | 25.7 | 7.51 | 6.25 | 10.1 | -30.1 |
| Cc1cc(C[C@@H]2COC[C@@H]2NC(=O)Cn2c(=O)oc3ccccc32)on1 | -0.169 | 5.48 | 1.35 | -2.12 | 3.33 | 8.64 | 1.77 | -6.43 | 4.3 | 7.5 | 1.28 |
| Cn1nccc1CNC(=O)Nc1cc(C(F)(F)F)c[nH]c1=O | -2.37 | 7.89 | -1.77 | 11.9 | 2.44 | 8.43 | 4.51 | 0.842 | 6.37 | 12.2 | -9.48 |
| CC1=Nc2c(c(=O)[nH]n2C(C)C)C(c2ccccc2)S1 (configuration not stated) | -5.22 | 4 | 12.2 | 5.15 | -0.786 | -3.7 | 12 | 32.4 | 22.2 | 28.2 | -3.79 |
| COc1cc(N2C[C@H]3OCC[C@H]3[C@H](C(=O)NC3CC3)C2)ncn1 | -2.33 | 5.48 | -1.57 | 8.48 | 2.18 | 0.399 | 6.93 | 0.456 | 9.38 | 6.17 | -1.62 |
| Cc1ncsc1CN1C[C@@H](OCC2CC2)[C@H]2OCCC[C@H]21 | -6.87 | 8.11 | -8.86 | 32.2 | 4.79 | -0.248 | 24.3 | -4.12 | 5.38 | 16.1 | -8.25 |
| COc1ccc2c(c1)CN(Cc1nc3c(cnn3C)c(=O)[nH]1)CC2 | -1.51 | 15.2 | -8.08 | 0.541 | 0.85 | 2.66 | 7.45 | 8.47 | 4.43 | 21.5 | -7.47 |
